Test results as given in PubChem BioAssay (NCI).
The panel holds about 83,000 compounds, 20% with a hit somewhere; the sample as a whole holds those more often.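 The endpoint reported here, percent growth, reads 100 for growth as untreated, 0 for no net growth and -100 for all cells dead.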 Values without a mark were called inactive. Active and inactive are the calls of the source. Rule for the calls: active = growth percent below 10; inactive = the rest.

Key:
Test in all cases: NCI-60 one-dose screen, 48 h (100 = growth as untreated, 0 = no growth, -100 = all killed)
Conditions in all cases: 10 µM unless noted
HCT-15 colon = test system: HCT-15 colon
HT29 colon = test system: HT29 colon
SNB-75 CNS = test system: SNB-75 CNS
SNB-19 CNS = test system: SNB-19 CNS
U251 CNS = test system: U251 CNS
PC-3 prostate = test system: PC-3 prostate
SK-MEL-5 melanoma = test system: SK-MEL-5 melanoma
UACC-62 melanoma = test system: UACC-62 melanoma
LOX IMVI melanoma = test system: LOX IMVI melanoma
SK-MEL-28 melanoma = test system: SK-MEL-28 melanoma

Structure (SMILES)	growth (HCT-15 colon)	growth (HT29 colon)	growth (SNB-75 CNS)	growth (SNB-19 CNS)	growth (U251 CNS)	growth (PC-3 prostate)	growth (SK-MEL-5 melanoma)	growth (UACC-62 melanoma)	growth (LOX IMVI melanoma)	growth (SK-MEL-28 melanoma)
O=C(/C=C\c1ccc(NCc2ccc(C(=O)O)cc2)cc1)CCl	72.4%	84.9%	91.1%	96.7%	84.5%	96.2%	100%	84.2%	5.63% (active)	104%
COc1ccccc1C(=O)Nc1cccc(-c2cc(=O)c3c(OC)c(OC)c(OC)cc3o2)c1	41.5%	24.6%	83.2%	36.2%	39%	30%	25%	43.1%	35.4%	56%
COc1cc(-c2nn(-c3ccc(NC(=O)Nc4ccc(Cl)c(Cl)c4)cc3)cc2-c2ccncc2)ccc1Cl	28.9%	18.1%	25%	36.9%	24.3%	16.9%	48%	32.8%	20.1%	41.5%
O=C(CBr)OCc1ccc([N+](=O)[O-])o1	93.9%	104%	91.4%	104%	92.1%	76.2%	113%	90.4%	83%	99.2%
CC(=O)c1cc(Nc2cc(C)nc(N)n2)cc(C(C)=O)c1	111%	111%	90.3%	102%	101%	107%	100%	93.7%	99.8%	111%
COc1ccc(Cn2cc3c(c2)-c2oncc2CC3)cc1OC	16.3%	7.91% (active)	0.447% (active)	42%	18.9%	25.5%	9.72% (active)	40.6%	37.3%	50.3%
COC1NC(Cl)=C(C#N)C(C#N)(C#N)C1(C)C (stereo not given)	121%	108%	105%	115%	105%	122%	111%	98.9%	98.7%	124%
COc1cc(CNC(=O)CCCC/C=C/C(C)C)ccc1OCc1nnc(Nc2ccccc2F)o1	90.1%	89.9%	57.8%	58.6%	84%	72.5%	86.6%	65.5%	83.4%	85.2%
COc1ccc2cc(C(C)C(=O)Nc3ccc(S(=O)(=O)Nc4cc(C)on4)cc3)ccc2c1 (stereo not given)	93.8%	121%	99.7%	117%	98.9%	104%	110%	108%	96.2%	111%
COc1cc2oc(-c3ccc(NC(=O)c4ccccc4)cc3)cc(=O)c2c(OC)c1OC	79.2%	84.3%	81%	75%	90.5%	71.7%	85.7%	85.4%	92.5%	93.3%
CC(=O)OCC1O[C@@H](OC(C)=O)[C@@H](NC(=O)NS(=O)(=O)c2ccccc2)C(OC(C)=O)[C@@H]1OC(C)=O (stereo not given in full)	96.6%	111%	91.2%	98.7%	106%	102%	102%	101%	99.6%	108%
CC(C)OC(=O)[C@H](C)N[P@@](=O)(OC[C@@]1(C)O[C@@H](n2cc(F)c(N)nc2=O)C[C@@H]1O[P@](=O)(N[C@@H](C)C(=O)OC(C)C)Oc1ccccc1)Oc1ccccc1	106%	86%	78.3%	73.8%	93.2%	71.4%	90.6%	99.3%	80.8%	93.5%
CC(C)OC(=O)c1ccc2n1CCCc1cnc(Nc3ccccc3)nc1-2	43.7%	72.5%	98.6%	89%	76.4%	75.7%	61.1%	64.7%	78.7%	92.9%
Cc1ccnc2c(NC(C)CCCN)cc(O)c(O)c12 (stereo not given)	121%	60%	105%	102%	83.1%	91.6%	95.9%	105%	60.7%	115%
CC(=O)Nc1ccc(S(=O)(=O)Cl)cc1	110%	106%	94%	110%	95.6%	99.8%	98.3%	97.9%	94.8%	117%
Cc1ccc(S(=O)(=O)NC(CCC(=O)Nc2ccccc2)C(=O)Nc2ccccc2)cc1 (stereo not given)	0.514% (active)	-14.5% (active)	-24.9% (active)	-3.81% (active)	-43.8% (active)	-10.4% (active)	-65.5% (active)	-45.6% (active)	-21.6% (active)	-33.2% (active)
O=C1/C(=C/c2ccc(Cl)cc2)CCC/C1=C\c1ccc(Cl)cc1	80.9%	6.8% (active)	90.1%	92.5%	14.7%	90.8%	84.6%	80.5%	-67.7% (active)	110%
COc1cc2c(c(OC)c1OC)C(=O)CC(c1cccc(C(=O)Nc3cccc(Br)c3)c1)O2 (stereo not given)	72.1%	82.3%	75.4%	76.4%	81.8%	59.1%	72.9%	58.4%	90%	91.9%
Cn1c2ccccc2c2ccccc21	107%	104%	85.5%	98.3%	96.5%	105%	105%	101%	95.8%	102%
O=C(NCCNCCO)c1cc([N+](=O)[O-])cc([N+](=O)[O-])c1O	106%	104%	102%	102%	99.3%	99.7%	103%	101%	99.1%	106%
COc1cc(CCNc2cnc3cc(N)cc(N)c3n2)cc(OC)c1	104%	100%	98.8%	111%	104%	118%	103%	109%	108%	61%
O=C1/C(=N\c2cc(=O)[nH]n2S(=O)(=O)c2ccccc2)Nc2ccccc21	100%	109%	81.2%	99.8%	105%	87%	98.6%	97.6%	92.4%	116%
CCCCCCCCCCCCCCCCCCOP(=O)(O)O	107%	106%	97%	101%	101%	92.5%	99.2%	91.5%	99.3%	111%
CC1(C)Oc2cc3oc(=O)ccc3cc2C[C@@H]1OCCOS(=O)(=O)c1ccc(C#N)cc1	92.7%	97.2%	93.4%	96.5%	101%	87.3%	93.6%	87.1%	97.6%	101%
CCCCCc1ccnc(CC(=O)c2ccc(OC)cc2)c1	99.7%	70.5%	85.7%	97.8%	88.7%	76.1%	79.4%	89.5%	85%	104%
Oc1ccc(CN(Cc2ccc(C(F)(F)F)cc2)Cc2ccc(O)c3ncccc23)c2cccnc12	20.5%	11.3%	33.5%	30.8%	1.77% (active)	12.9%	-32.6% (active)	-21.3% (active)	18.7%	32.3%
O=C(N/N=C\c1ccc(Cl)cc1)C(=O)N/N=C\c1ccc(Cl)cc1	101%	103%	88.3%	96%	101%	94.5%	109%	97.4%	106%	111%
